Test results published in ChEMBL document CHEMBL3988442, “University of Dundee, Small-Polar-MMV Screening Library” (2021).
Screen size: about 48,000 compounds; about 13,000 (27%) showed an effect of 50% or more. The list shows a part of the results.

Tested on: Wolbachia pipientis
Assay: Anti-Wolbachia Cell-Based Screen
Format: functional
Parameters: scale not given: in the data most compounds retested in dose-response had high values
Settings: 5 µM

SMILES | Percent Effect [%]
CN1CCC(c2nnc3n2CCN(S(=O)(=O)c2ccccc2)C3)CC1 | 90.65
CC(C)N(C)C(=O)C1=NOC2(CCN(C(=O)NCc3cccnc3)C2)C1 (stereo not given) | -9.701
O=C(CC1CCCO1)NS(=O)(=O)Cc1cc(-c2ccccc2)no1 (stereo not given) | 94.25
CCN(CC)CC(=O)Nc1ccc(-n2ccc(C(N)=O)n2)cc1 | -9.684
COc1ccc(CNCCC(=O)N2CCc3sccc3C2)cc1O | -10.83
CNC(=O)N1CCC(NC(=O)c2cnn(C)c2)CC1 | 87.43
COc1ccccc1OCC(=O)NS(=O)(=O)c1ccc(F)cc1F | -4.254
COc1ccc2c(c1)CC(NC(=O)NCc1cccs1)CO2 (stereo not given) | -5.09
O=C(Cn1cnc2ccccc2c1=O)Nc1cc(C2CC2)n[nH]1 | 0.387
Cc1nc(CC(C)C)cc(C(=O)N2C[C@@H](CN(C)C)[C@@H](CO)C2)n1 | -9.006
Cc1ccc(CNC(=O)Nc2nnc(C)s2)cn1 | 3.385
CCCC1(CO)CCCN(C(=O)CN2CCN(CC)CC2)C1 (stereo not given) | 98.5
O=C(C1CC1)N1CCN(C(=O)CSc2ccccn2)[C@H]2CS(=O)(=O)C[C@H]21 | -23.43
CN(C)CCn1c(=O)oc2ccc(NC(=O)C3CCCO3)cc21 (stereo not given) | 1.023
c1ccc(CCc2noc(CN3CCC(N4CCSCC4)CC3)n2)cc1 | -3.456
CCc1nnsc1C(=O)NC1CCN(CCOc2ccc(Br)cc2)CC1 | -5.495
c1cnc(N2CCCn3c(nnc3Cn3cccn3)C2)nc1 | 3.271
O=c1cc(CN(CCO)C2CC2)nc2ccc(Cl)cn12 | -6.925
CCOCCCNC(=O)C1(C)CCC(=O)N1c1cc(OC)ccc1OC (stereo not given) | 128.4
NC(=O)c1cccc(CC2CCN(C(=O)Cn3cnnn3)C2)c1 (stereo not given) | -10.16
O=C(N1CCCC1)N1CCN(c2ccc(Cl)nn2)C(=O)C1 | 104
CCS(=O)(=O)N1CC[C@@H]2[C@H]1CCC(=O)N2CCOC | 101.4
COc1ccc2c(c1)CN(c1cc(N3CCCC3CO)ncn1)CC2 (stereo not given) | -11.42
Cc1cnccc1CN1CCN(C)C2(CCC(=O)N(CC3CC3)CC2)C1 (stereo not given) | -0.1133

SMILES | Percent Effect [%]
CN(C)C(=O)COC[C@@]12CCC[C@@H]1CN(C1CCCC1)C2.O=C(O)C(F)(F)F | -10.47
COc1ncccc1CNC(=O)CN1CCCCCC1=O | -54.83
O=C(NC[C@]12COC[C@H]1CN(Cc1cccc(F)c1)C2)c1ccco1 | 10.17
Cc1ccc(C(=O)NCC(O)CN2CCCC2=O)cc1Cl (stereo not given) | 2.235
CCOc1ccc(CNC(=O)N(C)Cc2ncnn2C)cc1C | 11.45
COCC1CN(C(=O)c2ccco2)Cc2cn(C)nc21.O=C(O)C(F)(F)F (stereo not given) | -0.009633
COc1ccc2c(c1)OCC(Cc1cncc(N)c1)C2 (stereo not given) | -0.2819
O=C(O)c1nnn(Cc2ccc(F)cc2)c1-c1cccnc1 | 3.102
COc1ccc(-c2cnc3c(c2)CN(C2CC2)C(=O)CCN3)cc1 | 106.7
CC(C)c1nnc2n1CC(CNc1cnc3ccccc3n1)CC2 (stereo not given) | -3.73
CCCN(Cc1cccnc1)C1CC(C)(C)NC(C)(C)C1.O=C(O)CC(O)(CC(=O)O)C(=O)O | 90.76
CC(C)CC(=O)N1CCc2ccc(S(=O)(=O)N3CCN(C)CC3)cc2C1 | 0.4144
O=C(O)C(F)(F)F.O=C1CC[C@H]2[C@H](CCN2c2ncccn2)N1c1ccccc1 | 99.41
Cc1nn(C)c(C)c1NC(=O)CN1CCCC1c1noc(C(C)C)n1 (stereo not given) | -6.278
COc1cccc(C2(NC(=O)CCNC(C)=O)CC2)c1 | -8.972
Cc1ccccc1N1CCCN(C(=O)CC2CN(C(C)C)CCO2)CC1 (stereo not given) | 116.5
O=C(CCNC(=O)C1CCCC1)NCc1ccccc1Cn1cncn1 | 1.009
Cc1ccccc1S(=O)(=O)N1CCc2c(ncnc2N(C)C)C1 | -0.5839
CC(C)N(CC(=O)O)Cc1cccc(Br)c1.Cl | -4.939
CCC(CNc1ncnc2oc(C)nc12)Cc1ccccc1 (stereo not given) | -28.36
O=C(NCCC(=O)N1CCCCCCC1)c1ccoc1 | 130.7
Nc1cc2c(nn1)CCN(C(=O)c1csc(-c3ccccc3)n1)C2 | 1.599
O=C(CCn1cncn1)NCC1CCOC1 (stereo not given) | 0.0368
COCC(=O)N1CCC(C(=O)N(C)CCCc2nccn2C)CC1 | -11.58

SMILES | Percent Effect [%]
CCNC(=O)N1C[C@@H]2OCC(=O)N(C(C)C)[C@@H]2C1 | -6.666
O=S(=O)(CCO)Cc1ccc(OC(F)F)cc1 | -13.52
C[C@@H]1C[C@H]2CN(C(=O)C3=CCCCC3)C[C@H]2O1 | 0.662
O=C(N1CCCCC1)N1CCCC1c1nnc2n1CCNC2 (stereo not given) | 113
O=c1c2cccnc2cnn1CC(O)c1ccc(Br)cc1 (stereo not given) | -15.17
COc1cc2nc3n(c(=O)c2cc1OC)CCN(C(=O)C1CCC1)CC3 | 115.6
CCSc1ccc(C(=O)Nc2c(C)nn(C(C)C)c2C)cn1 | 10.44
CNc1ncc(CN(C)c2nc(C)c3ccc(S(C)(=O)=O)cc3n2)cn1 | 9.72
Cn1cnc2c1C(COCC1CC1)CN(C(=O)c1cscn1)C2.O=C(O)C(F)(F)F (stereo not given) | -8.988
Cn1nc2c(cc1=O)CN(CC(=O)Nc1ccc(Cl)cn1)CC2 | -5.01
COCC(=O)Nc1cc(Br)cnc1OCC(F)(F)F | -8.259
CCN1CCC(NC(=O)N(C)Cc2csc3ccccc23)CC1 | 1.913
Cc1cc(C[C@@H]2CCC[C@H]2NCc2c[nH]nc2-c2ccccc2)on1.O=C(O)CC(O)(CC(=O)O)C(=O)O | 114
CS(=O)(=O)N1CCO[C@@H]2CN(C(=O)c3cccnc3)C[C@@H]2C1 | 94.69
O=C(c1cnc2[nH]c(=O)[nH]c(=O)c2c1)N1CCCC1C1CCCC1 (stereo not given) | -0.6345
COc1ccc(C(O)CNC(=O)Nc2cc(C)nn2C)cc1 (stereo not given) | -16.1
O=C(COCCc1ccccc1)N1CCCC(n2cccn2)C1 (stereo not given) | 5.674
CCn1cnnc1CNC(=O)c1cc(Cl)ccc1OC | 2.71
Cc1ccc(-c2noc(CNCC3CN(C)CCO3)n2)cc1F (stereo not given) | 8.94
COCCNC(=O)CN1CC=C(n2c(C)nc(=O)c3ccccc32)CC1 | 80.87
CCCOCC(=O)Nc1ncc(I)cc1C | -6.497
Cc1nc(-c2ccccc2F)sc1C(=O)N1CCN(C)CC1 | 3.843
